Screening results as filed in PubChem.
tim23-1 inh: inhibits growth of tim23-1 mutant yeast | S. cerevisiae tim23-1 growth, BacTiter-Glo luminescence, 24 h | inhibition, % at 20 µM | actives 1.3% (n = 330,000) | AID 463212;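 active means growth inhibition of the mutant yeast at or above 50%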;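 further: temperature-sensitive mutant grown at 25 °C; plate controls were DMSO-treated mutant yeast for no effect and medium wells lacking yeast for full effect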
NLRP3 yeast inh: inhibitors of NALP3 inflammasome in yeast; AID 2825; inhibition, % at 10 µM; actives 0.39% (n = 330,000); Yeast reconstituted NLRP3/ASC/caspase-1, beta-gal luminescence, 24 h;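 active means inhibition of 50% or more; inactive means inhibition below 50%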;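 further: plate controls were induced DMSO wells for no effect and uninduced yeast grown without galactose for full effect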
tim10-1 inh: tim10-1 yeast growth inhibition; AID 463190; S. cerevisiae tim10-1 ts strain growth, BacTiter-Glo, 24 h; actives 2.2% (n = 330,000); inhibition, % at 20 µM;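 active means inhibition of at least 40%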;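 further: mutant grown at 25 °C; 0% = DMSO wells with yeast and 100% = wells holding no yeast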
PfHsp90 yeast 2: growth inhibition of yeast expressing Plasmodium Hsp90. S. cerevisiae expressing PfHsp90, BacTiter-Glo ATP, 48 h; yeast lacking PDR1 and PDR3 efflux regulators. inhibition, % at 9.4 µM. actives 0.32% (n = 310,000). AID 504621;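 active means every replicate shows inhibition above about 80%, whatever the replicate mean, limit read from the data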;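 further: 0% = DMSO neutral controls and 100% = 20 µM radicicol positive controls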
TIM10 inh: growth inhibitors of TIM10 yeast strain; S. cerevisiae TIM10 strain growth, BacTiter-Glo luminescence, 24 h; inhibition, % at 10 µM; actives 1.4% (n = 330,000); AID 463195;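 active means inhibition of 40% or more at the single tested concentration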;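 further: wild-type TIM10 isogenic control strain grown at permissive 25 °C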
tim10-1 conf: tim10-1 yeast growth inhibition, confirmed. shares compounds with tim10-1 inh. S. cerevisiae tim10-1 ts strain growth, BacTiter-Glo, 24 h. inhibition, % at 20 µM. actives 56% (n = 7,400);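 active means inhibition of yeast growth at or above a set limit in either of two repeat tests at 20 µM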;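 further: tim10-1 mutant grown at permissive 25 °C to find synthetic lethal compounds; 0% = DMSO yeast wells and 100% = medium wells without yeast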
Numbers without * were called inactive; . = no result shown. Sampled rows, rich in hits. Any-hit rate of the full collection: about 3.7%.

SMILES	tim23-1 inh	NLRP3 yeast inh	tim10-1 inh	PfHsp90 yeast 2	TIM10 inh	tim10-1 conf
COc1ccc2c(c1)CC/C(=C\c1ccc(OC)c(Cn3nc(C)cc3C)c1)C2=O	13	16	40*	.	14	11
S=C(NCc1ccco1)N1CCN(c2ccc(Cl)cc2)CC1	31	22	49*	-20	32	23
COc1ccc(-c2cc(-c3ccc(O)cc3)nc(N)c2C#N)cc1	49	28	30	11	14	.
CCOc1cc(-c2c(C#N)c(N)nc3c2CCCC3C)ccc1O (stereo unspecified)	49	-14	46*	-28	37	35*
Oc1c(N=NC(=S)Nc2ccccc2F)c2ccccc2n1Cc1ccccc1Cl	31	17	23	-11	27	.
O=C(CSc1nc2ccc([N+](=O)[O-])cc2s1)NCC1CCCO1 (stereo unspecified)	-12	9	2	30	-1	.
O=C(N/N=C/c1cccs1)/C(=C/c1ccccc1)NC(=O)c1ccccc1	5	5	0	19	14	.
O=C(N/N=C/c1ccc(O)c2ncccc12)c1cccc(Br)c1	15	-56	52*	104*	10	19
Cc1ccc(NS(=O)(=O)c2ccc(-c3coc(C)n3)cc2)c(Br)c1	50	19	57*	7	26	17
CC1=C(C(=O)N2CCCCC2)C2(CCC(C)CC2)OC1=O (stereo unspecified)	21	-1	14	-10	16	.
O=C(Nc1ccc(-c2nc3ccccc3[nH]2)cc1)c1ccc2c(c1)OCO2	1	1	-20	-10	8	.
COc1ccc(NC(=O)C2CCN(c3nc(C)cc(C)n3)CC2)cc1	3	-2	15	.	9	.
CCOC(=O)c1ccc2[nH]c3c(c2c1)CCCC3	28	9	42*	-36	29	34*
Cc1ccc(-n2[nH]c(C)c(/C=N/Nc3ccc([N+](=O)[O-])cc3[N+](=O)[O-])c2=O)cc1	34	23	49*	34	24	35*
CCc1ccc(-n2c(Cc3ccccc3)n[nH]c2=S)cc1	31	13	48*	.	13	27
C/C(CC(=O)Nc1ccc2c(c1)OCCO2)=N\NC(=O)c1ccccc1Cl	9	8	7	6	0	.
Oc1ccccc1-c1csc(-c2ccccc2)n1	19	20	46*	5	12	37*
CN1/C(=C\C(=O)COC(=O)CNC(=O)c2ccc3ccccc3c2)C(C)(C)c2ccccc21	32	-2	44*	11	14	16
Cc1ccc(S(=O)(=O)CCc2nnc(NC(=O)c3cnccn3)s2)cc1	22	14	25	-19	4	.
Cc1cccc(NC(=O)/C=C/c2ccc([N+](=O)[O-])s2)c1	.	.	.	0	.	.
Cn1c(=O)[nH]c(=O)c2c1nc(SCCN1CCCCC1)n2CCCc1ccccc1	-4	-14	14	-15	14	.
CN(C)S(=O)(=O)c1cccc(NC(=O)CN2C(=O)NC(Cc3ccccc3)C2=O)c1 (stereo unspecified)	18	-9	19	15	11	.
C=CCc1cccc(CNc2ccc(Br)cc2)c1O	37	20	43*	-8	35	64*
N#Cc1c(N)nc(SCC(=O)C23CC4CC(CC(C4)C2)C3)c(C#N)c1-c1ccc(Cl)cc1	37	15	45*	-22	25	43*
O=C(CCN1CCc2ccccc2CC1)c1ccc2c(c1)OCCO2	14	-8	79*	-15	24	22
SMILES	tim23-1 inh	NLRP3 yeast inh	tim10-1 inh	PfHsp90 yeast 2	TIM10 inh	tim10-1 conf
O=C(/C=C/Nc1ccccc1O)c1ccco1	-30	22	-64	14	-50	.
CCN(CC)C(=O)Oc1ccc(Cl)c2cccnc12	-2	14	-1	-7	-14	.
Cc1ccc(C(=O)Nc2cccc(S(=O)(=O)N3CCCCC3)c2)cc1S(=O)(=O)N1CCOCC1	.	.	.	-3	.	.
Cc1nn(-c2ccccc2)c(Cl)c1/C=N/Nc1ccc(S(=O)(=O)Nc2ccccc2C(=O)O)cc1[N+](=O)[O-]	31	11	42*	-17	5	36*
Cc1ccc2sc(N(CCCN(C)C)C(=O)c3ccc(S(=O)(=O)N4CCc5ccccc5C4)cc3)nc2c1C	20	15	40*	10	20	29
CCN(CC)S(=O)(=O)c1ccc(N/N=C/c2ccc(OC)c(OC)c2OC)nc1	-1	12	13	-37	-4	.
